Test [1] is described as follows: Cell Viability - Jurkat (AID 426;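 active = dose-dependent loss of cell ATP signal giving a full or clear fitted curve, ranked by lower potency value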; note: potency is the fitted concentration of half-maximal effect). To be noted: qHTS. Summed up:
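Jurkat (clone E6-1, human T-cell leukemia) cells, 5000/well in complete medium, were exposed to compound for 40 hr at 37 °C. Viability was read as intracellular ATP by CellTiter-Glo luminescence; AC50 came from Hill fits of concentration-response data.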
In general terms: In qHTS, concentration-response curves come from the screen itself.

Test [2] can be described thus: Cell Viability - Hek293 (AID 427;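 active = compounds whose dose-response curve shows a full or clear partial loss of cell viability, called from curve shape rather than a numeric limit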;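 note: potency is the fitted concentration of half-maximal effect; cells exposed to compound for 40 hours at 37 °C before reading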). Conditions: qHTS. The method, boiled down:
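HEK293 cells in complete medium were exposed to compound for 40 hr at 37 °C, then cellular ATP was read by CellTiter-Glo luminescence. Data were normalized to DMSO (basal) and 100 uM tamoxifen (100% inhibition), and AC50 came from Hill fits.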

The nature of test [3]: Cell Viability - SH-SY5Y (AID 544).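 Note: 0% = DMSO alone and -100% = 100 µM tamoxifen; nearly all actives have a fitted effect of over 55% in size.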 To be noted: SH-SY5Y neuroblastoma cell viability; viability change, negative = cytotoxic: at 92.2 µM (top of the series). Summed up:
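Human neuroblastoma SH-SY5Y cells (1500/well) in complete medium were exposed to compounds for 40 hr at 37 °C; intracellular ATP was then quantified by CellTiter-Glo luminescence after 20 min at room temperature. AC50 came from Hill-equation concentration-response fits.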

Test [4] can be described thus: Cell Viability - Mesenchymal (AID 546).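 Note: cells exposed to compound for 40 hours before reading; 0% = DMSO only and -100% = 100 µM tamoxifen.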 Conditions: mesenchymal cells viability, qHTS; series mostly up to 91.7 µM. Summed up: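 Normal human renal glomerulus-derived kidney mesenchymal cells, 1000 per well in complete medium, were treated with compounds for 40 hr at 37 °C. Viability was read as intracellular ATP by CellTiter-Glo luminescence; AC50 values came from Hill-equation fits of qHTS concentration-response data.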

A short description of test [5]: MultiTox-Fluor Cytotoxicity Assay - LYMP1-002 - Dead Cells (AID 960).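 Note: 0% = DMSO and 100% = tetraoctylammonium bromide; nearly all actives have a fitted effect of over 60% in size.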 To be noted: LYMP1-002 lymphoblastoid cells, dead-cell protease fluorescence; series mostly up to 46.1 µM. Summed up: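 Human lymphoblastoid cells (LYMP1-002), 2500/well in complete medium, were exposed to compounds for 16 hr at 37 C. Dead-cell protease activity was read as bis-AAF-R110 fluorescence (Ex/Em 485/520), normalized to DMSO and 15 uM tetraoctylammonium bromide; AC50 from Hill fits.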

Test [6] can be described thus: Cell Viability - LYMP2-005 (AID 967).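 Note: plate controls were DMSO only for no effect and 92 µM tetraoctylammonium bromide control for full effect.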 To be noted: LYMP2-005 lymphoblastoid cell viability; series mostly up to 92.2 µM. Summed up:
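LYMP2-005 human lymphoblastoid cells (2500/well) were treated with compounds for 24 h at 37 C. Intracellular ATP was then measured by CellTiter-Glo luminescence after 30 min at room temperature. AC50 values came from Hill-equation fits of qHTS concentration-response data.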

The nature of test [7]: Cell Viability - LYMP2-019 (AID 973).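 Note: 0% = DMSO alone and full effect = 92 µM tetraoctylammonium bromide; nearly all actives have a fitted effect of over 55% in size.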 Conditions: LYMP2-019 lymphoblastoid cell line viability; series mostly up to 92.2 µM. The method, boiled down: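 Human lymphoblastoid cells were seeded at 2500 cells/well, preincubated 5 hr at 37 C, then exposed to compounds for 24 hr at 37 C in complete medium. Intracellular ATP was measured by CellTiter-Glo luminescence; AC50 from Hill fits.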

Test [8] is described as follows: Cell Viability - LYMP2-010 (AID 981). Note: % is set by controls: 0 for no effect and ±100 for the full control effect; nearly all actives have a fitted effect of over 55% in size. To be noted: LYMP2-010 lymphoblastoid cell viability, qHTS; series mostly up to 92.2 µM. The method, boiled down:
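Human lymphoblastoid LYMP2-010 cells (2500/well) were preincubated 5 hr at 37 C, then exposed to compounds for 24 hr at 37 C in complete medium. Intracellular ATP was measured by CellTiter-Glo luminescence after 30 min at room temperature; AC50 from Hill-fitted concentration-response.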

The nature of test [9]: Cell Viability - LYMP2-024 (AID 988).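 Note: plate controls were DMSO only for no effect and 92 µM tetraoctylammonium bromide for full effect; nearly all actives have a fitted effect of over 60% in size.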 To be noted: LYMP2-024 lymphoblastoid cell viability; series mostly up to 92.2 µM. The method, boiled down: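 Human lymphoblastoid cells (2500/well) in complete medium were preincubated 5 hr at 37 C, then exposed to compounds for 24 hr at 37 C. Intracellular ATP was read by CellTiter-Glo luminescence; AC50 from Hill-equation fits of concentration-response data.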

Test [10] can be described thus: Cell Viability - LYMP2-026 (AID 989). Note: % is set by controls: 0 for no effect and ±100 for the full control effect; nearly all actives have a fitted effect of over 50% in size. Conditions: LYMP2-026 lymphoblastoid cell viability, qHTS; series mostly up to 92.2 µM. Summed up:
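Human lymphoblastoid cells (2500/well) in complete medium were preincubated 5 hr at 37 C, then exposed to compounds for 24 hr at 37 C. Cellular ATP was read by CellTiter-Glo luminescence; AC50 from Hill-equation fits of concentration-response data.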

Test [11] in a line: Cell Viability - LYMP1-002 - Assay at 40 hr (AID 994).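 Note: 0% = DMSO only and full inhibition = 92 µM tetraoctylammonium bromide; nearly all actives have a fitted effect of over 60% in size.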 Conditions: LYMP1-002 lymphoblastoid cell viability; series mostly up to 92.2 µM. Summed up:
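Human lymphoblastoid cells, 2500/well in complete medium, were preincubated 5 hr at 37 C, then exposed to compounds for 40 hr at 37 C. Intracellular ATP was read by CellTiter-Glo luminescence after 30 min at room temperature; AC50 from Hill-equation fits.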

For test [12], the target named is Peroxisome proliferator-activated receptor gamma (Homo sapiens) (UniProt P37231). In words: qHTS assay for small molecule agonists of peroxisome proliferator-activated receptor gamma signaling (AID 588536; active = well fitted curve in the direction sought with a large enough effect in the signal ratio, with a control signal flat, not every such curve was filed as active; the % refers to the signal ratio;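 note: 0% = DMSO basal wells and 100% = rosiglitazone at 2 µM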). Conditions: HEK293 PPARg-UAS-bla, beta-lactamase ratio, 16 h, percent of rosiglitazone response, DMSO as zero; series mostly up to 76.7 µM. Summed up: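 GeneBLAzer PPAR-gamma-UAS-bla HEK293 cells in 1% charcoal/dextran-treated FBS medium were treated 16 h at 37 C with compounds. Beta-lactamase activity was read by CCF4 ratio (460/530 nm). Response was normalized to 2 uM rosiglitazone (100%) and DMSO, then Hill-fitted for EC50 and efficacy.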
Chain of Peroxisome proliferator-activated receptor gamma (Homo sapiens) (P37231 whole entry, looked up): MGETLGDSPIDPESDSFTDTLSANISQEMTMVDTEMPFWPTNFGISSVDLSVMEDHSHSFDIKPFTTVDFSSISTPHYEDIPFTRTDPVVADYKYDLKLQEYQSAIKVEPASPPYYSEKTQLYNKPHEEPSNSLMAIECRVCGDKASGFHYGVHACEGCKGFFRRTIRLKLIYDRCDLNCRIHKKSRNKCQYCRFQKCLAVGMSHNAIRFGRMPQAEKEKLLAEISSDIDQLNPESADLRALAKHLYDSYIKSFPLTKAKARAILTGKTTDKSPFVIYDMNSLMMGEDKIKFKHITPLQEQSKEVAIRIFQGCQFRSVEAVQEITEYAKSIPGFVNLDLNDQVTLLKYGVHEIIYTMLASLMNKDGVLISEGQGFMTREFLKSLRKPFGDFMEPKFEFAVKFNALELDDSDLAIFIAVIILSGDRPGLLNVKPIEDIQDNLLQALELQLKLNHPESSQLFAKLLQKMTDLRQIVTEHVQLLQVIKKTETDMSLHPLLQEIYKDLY

A short description of test [13]: qHTS assay for small molecule agonists of retinoid X receptor alpha signaling (AID 588544; calls by dose curve). Conditions: HEK293T RXRa-UAS-bla, beta-lactamase reporter, 18 h; 530 nm emission.
The target in test [14] is Retinoic acid receptor RXR-alpha (Homo sapiens) (UniProt P19793). Described as above. Conditions: HEK293T RXRa-UAS-bla, beta-lactamase reporter, 18 h; series mostly up to 76.7 µM.
Chain of Retinoic acid receptor RXR-alpha (Homo sapiens) (P19793 whole entry, looked up): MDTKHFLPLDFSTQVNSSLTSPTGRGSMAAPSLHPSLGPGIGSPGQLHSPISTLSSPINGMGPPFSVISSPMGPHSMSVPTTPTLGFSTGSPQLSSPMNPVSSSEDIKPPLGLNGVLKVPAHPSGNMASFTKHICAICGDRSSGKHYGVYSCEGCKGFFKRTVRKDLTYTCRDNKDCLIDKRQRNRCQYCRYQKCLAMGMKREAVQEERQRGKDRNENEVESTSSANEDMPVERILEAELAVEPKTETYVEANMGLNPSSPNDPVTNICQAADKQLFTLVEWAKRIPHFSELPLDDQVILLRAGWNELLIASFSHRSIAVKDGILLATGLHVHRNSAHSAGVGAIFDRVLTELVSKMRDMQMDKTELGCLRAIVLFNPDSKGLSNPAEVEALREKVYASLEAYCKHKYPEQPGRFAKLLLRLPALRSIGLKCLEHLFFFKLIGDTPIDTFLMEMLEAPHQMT
In test [15] the target is Thyroid hormone receptor beta (Homo sapiens) (UniProt P10828). In words: qHTS assay for small molecule agonists of thyroid hormone receptor beta signaling (AID 588545; calls by dose curve;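 note: 0% = DMSO only and 100% = 10 nM T3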). To be noted: TR-UAS-bla GripTite HEK 293, beta-lactamase ratio, agonist mode, 18 h; series mostly up to 76.7 µM. The method, boiled down:
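TR-UAS-bla GripTite HEK 293 cells (2500/well, medium with 2% charcoal/dextran FBS) were treated in agonist mode for 18 h at 37 C, titrated. Beta-lactamase was read by CCF4 ratio after 2 h; normalized to 10 nM T3 (100%) and DMSO, Hill-fitted for EC50 and efficacy.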

A short description of test [16]: qHTS assay for small molecule antagonists of retinoid X receptor alpha signaling (AID 588546).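 Note: cells stimulated with 9-cis-retinoic acid as agonist; % is set by controls: 0 for no effect and ±100 for the full control effect.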 To be noted: HEK293T RXRa-UAS-bla, beta-lactamase ratio, antagonist mode; measured here: W530 green channel, cytotoxicity proxy. Summed up: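 Beta-lactamase reporter inhibition, read as CCF4 fluorescence ratio (ex 405, em 460/530 nm) after 2 h at RT. HEK293T UAS-bla cells, 2500/well, were stimulated with 9-cis-RA at 500 or 100 nM final alongside test compound for 18 h at 37 C.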

Test [17] has as its target Tumor necrosis factor (Homo sapiens) (UniProt P01375). In words: qHTS assay to identify small molecules that stimulate Tumor Necrosis Factor-alpha (TNF-alpha) secretion (AID 651757; active = well fitted curve in the direction sought with a large enough effect in the signal ratio; the % refers to the signal ratio; note: 0% is about no effect). Conditions: Human cells, HTRF 665/615 ratio; series mostly up to 92.2 µM. Summed up: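 THP-1 cells were exposed to compounds for 17 hrs at 37 C, after which secreted TNF-alpha was measured by homogeneous HTRF (TR-FRET) using cryptate- and XL665-labeled anti-TNF-alpha antibodies, read after 3 hr at room temperature.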

Test [18] can be described thus: qHTS assay for small molecule antagonists of the retinoid-related orphan receptor gamma (ROR-gamma) signaling pathway - cell viability counter screen (AID 720652; active = well fitted curve in the direction sought with a large enough effect in the repeat runs; an effect the other way counts as inactive or inconclusive;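 note: CHO reporter cells with doxycycline-induced ROR-gamma expression; compound exposure lasted 16 hr before ATP read; % is set by controls: 0 for no effect and ±100 for the full control effect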). Conditions: RORgamma reporter cell line viability counter screen; series mostly up to 92.2 µM. The method, boiled down:
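Counter screen in CHO cells carrying TET-inducible ROR-gamma and an ROR response element-luciferase reporter; cells plated 5 hr, compound pinned, doxycycline added, then 16 hr at 37 C. Viability read as intracellular ATP by CellTiter-Glo luminescence.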

The target in test [19] is Nuclear receptor subfamily 1 group I member 2 (Rattus norvegicus) (UniProt Q9R1A7). In words: qHTS assay for small molecule activators of the rat pregnane X receptor (rPXR) signaling pathway (AID 651751; call rule not given here; note: 0% is about no effect). To be noted: rPXR reporter cells, luciferase (One-Glo), 24 h.
Chain of Nuclear receptor subfamily 1 group I member 2 (Rattus norvegicus) (Q9R1A7 whole entry, looked up): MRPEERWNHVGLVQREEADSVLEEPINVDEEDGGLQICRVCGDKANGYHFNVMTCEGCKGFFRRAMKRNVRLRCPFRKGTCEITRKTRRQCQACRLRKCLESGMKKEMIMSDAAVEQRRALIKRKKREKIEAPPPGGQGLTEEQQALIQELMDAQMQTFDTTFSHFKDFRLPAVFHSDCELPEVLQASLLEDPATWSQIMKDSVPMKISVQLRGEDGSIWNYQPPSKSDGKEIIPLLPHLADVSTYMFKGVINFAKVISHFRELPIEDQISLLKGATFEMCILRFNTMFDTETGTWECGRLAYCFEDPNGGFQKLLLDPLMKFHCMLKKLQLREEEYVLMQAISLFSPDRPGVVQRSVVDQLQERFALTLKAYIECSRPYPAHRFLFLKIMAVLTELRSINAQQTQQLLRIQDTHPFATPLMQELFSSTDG
For test [20], the target named is Cytochrome P450 3A4 (Homo sapiens) (UniProt P08684). In words: qHTS Assay for Inhibitors and Substrates of Cytochrome P450 3A4 (AID 884). Note: % is set by controls: 0 for no effect and ±100 for the full control effect; nearly all actives have a fitted effect of over 50% in size. To be noted: recombinant CYP3A4, Luciferin-PPXE luminescence; series mostly up to 57.1 µM. The method, boiled down: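 20 nM human CYP3A4 with 25 uM Luciferin-PPXE (at KM) in 200 mM KPO4, preincubated 10 min with compound; NADPH regeneration started a 60 min RT reaction. Luciferin detected by luminescence, normalized to 57 uM ketoconazole as full inhibition.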
Chain of Cytochrome P450 3A4 (Homo sapiens) (P08684 whole entry, looked up): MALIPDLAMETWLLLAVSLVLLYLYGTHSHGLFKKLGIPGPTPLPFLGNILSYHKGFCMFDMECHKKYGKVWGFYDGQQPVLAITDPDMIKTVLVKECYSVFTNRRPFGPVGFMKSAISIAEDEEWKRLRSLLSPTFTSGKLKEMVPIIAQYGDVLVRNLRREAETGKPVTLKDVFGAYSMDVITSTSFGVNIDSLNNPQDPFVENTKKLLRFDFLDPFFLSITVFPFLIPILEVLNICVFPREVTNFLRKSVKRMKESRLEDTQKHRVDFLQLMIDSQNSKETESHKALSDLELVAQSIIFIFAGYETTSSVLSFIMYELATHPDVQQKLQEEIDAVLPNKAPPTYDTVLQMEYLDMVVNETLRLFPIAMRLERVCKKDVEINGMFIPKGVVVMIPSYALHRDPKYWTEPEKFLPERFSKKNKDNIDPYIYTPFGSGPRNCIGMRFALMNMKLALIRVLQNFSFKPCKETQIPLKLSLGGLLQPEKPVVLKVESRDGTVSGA

Values joined by “and” are separate entries in the source; they are usually repeats but may differ in a detail not shown here. Identical values can stand only once. Inconclusive results are not listed. Active and inactive are the calls of the source. Unless noted, calls come from the whole dose curve; as a rule, active = well fitted curve in the direction sought with a large enough effect; inconclusive = small, poorly fitted or top-dose-only effect, or another doubt; inactive = no such curve, though single readings can be large; an effect the other way counts as inactive or inconclusive.

Chain of Thyroid hormone receptor beta (Homo sapiens) (P10828 whole entry, looked up): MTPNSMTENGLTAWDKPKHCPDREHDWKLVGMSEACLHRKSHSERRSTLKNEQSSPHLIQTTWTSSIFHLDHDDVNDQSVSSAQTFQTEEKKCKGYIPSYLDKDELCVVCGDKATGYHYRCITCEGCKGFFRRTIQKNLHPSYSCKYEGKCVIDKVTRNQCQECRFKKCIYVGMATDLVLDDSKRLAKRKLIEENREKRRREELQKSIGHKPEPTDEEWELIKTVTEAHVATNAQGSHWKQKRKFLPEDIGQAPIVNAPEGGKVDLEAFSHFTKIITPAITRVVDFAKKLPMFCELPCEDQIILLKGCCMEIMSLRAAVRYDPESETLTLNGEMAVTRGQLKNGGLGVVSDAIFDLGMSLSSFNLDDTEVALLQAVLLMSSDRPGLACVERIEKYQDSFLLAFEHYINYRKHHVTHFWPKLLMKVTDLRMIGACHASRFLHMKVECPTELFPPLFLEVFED
Chain of Tumor necrosis factor (Homo sapiens) (P01375 whole entry, looked up): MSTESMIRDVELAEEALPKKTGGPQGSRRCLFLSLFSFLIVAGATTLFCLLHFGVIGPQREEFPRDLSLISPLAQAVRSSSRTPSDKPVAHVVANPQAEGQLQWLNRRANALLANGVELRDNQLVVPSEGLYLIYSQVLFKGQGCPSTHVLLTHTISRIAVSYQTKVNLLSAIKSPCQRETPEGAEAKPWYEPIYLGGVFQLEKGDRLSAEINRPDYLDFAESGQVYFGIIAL

For the compound `CCOP(=S)(OCC)SCCSCC`, the Potency in test [1] and in test [2] was > 92 µM (inactive) throughout. Also, the Potency entry in test [3], in [4], in [5], in test [6], in test [7] and in test [8] was “inactive” each time. Further, the Potency entry in test [9], in [10], in test [11], in [15] and in test [18] was “inactive” each time. Also, the outcome in test [12], in test [14] and in test [17] was inactive. For the same compound, the max response in [13] was -7.08% and 7.34%; in [16], 7.97% and -18.3%; in test [19], 1.52% (inactive) and -3.09% (inactive).
For the compound `O=[N+]([O-])CCO`, the Potency in [1] and in test [2] was > 92 µM (inactive) throughout. In addition, the Potency entry in test [3], in [4], in [20], in [5], in test [7] and in test [8] was “inactive” throughout. For the same compound, the Potency result in test [9], in test [10], in test [11], in test [15] and in test [18] was “inactive” throughout. The result in test [12], in test [14] and in test [17] was inactive. For the same compound, the max response is 10.9% in test [13], 2.49% in test [16] and 2.92% (inactive) in test [19].
As to `Nc1ccc2ccccc2c1`, the Potency in [1] and in test [2] was > 92 µM (inactive) throughout. In addition, the Potency entry in [3], in [4], in test [6], in test [7], in test [8] and in test [9] was “inactive” throughout. Also, the Potency entry in test [10], in test [11], in test [15] and in test [18] was “inactive” in each case. The outcome in [12], in [14] and in [17] was inactive. Moreover, the max response is -8.86% in test [13] and -4.26% in test [16].
With `CC(C)(C)c1ccccc1O`, the Potency in test [1] and in test [2] was > 92 µM (inactive) each time. In addition, the Potency entry in [3], in test [4], in [20], in test [5], in test [6] and in test [7] was “inactive” throughout. For the same compound, the Potency entry in [8], in test [9], in test [10], in test [11], in test [15] and in test [18] was “inactive” throughout. Further, the outcome in test [12], in test [14] and in test [17] was inactive. The max response was -1.25% and -13.7% in [13]; -15.4% and -14.5% in test [16]; -1.16% (inactive) and -0.87% (inactive) in [19].
Turning to `O=[N+]([O-])c1ccc2c3c(cccc13)CC2`, the Potency in test [1] and in test [2] was > 92 µM (inactive) in each case. Moreover, the Potency entry in [4], in test [5], in [6], in test [7], in test [9] and in [10] was “inactive” throughout. The Potency result in test [11], in [15] and in [18] was “inactive” in each case. In addition, the result in test [12], in [14] and in test [17] was inactive. In addition, the max response in test [13] was 20.4% and -8.69%; in [16] it was -3.8% and -0.996%.
Regarding `CCSC(=O)N1CCCCCC1`, the Potency in test [1] and in [2] was > 92 µM (inactive) throughout. Moreover, the Potency entry in test [3], in [4], in test [20], in test [5], in test [6] and in test [7] was “inactive” in each case. Further, the Potency entry in test [8], in test [9], in test [10], in test [11], in test [15] and in test [18] was “inactive” each time. Besides, the result in test [12], in test [14] and in test [17] was inactive. Further, the max response in [13] is -15.2% and -3.96%; in [16], -11.6% and -2.5%; in test [19], -3.47% (inactive) and 3.01% (inactive).
In the case of `C=CCCC#N`, the Potency in [1] and in [2] was > 92 µM (inactive) each time. Besides, the Potency entry in test [3], in test [4], in [20], in test [5], in test [7] and in [8] was “inactive” each time. Besides, the Potency result in [9], in test [10], in test [11], in [15] and in test [18] was “inactive” throughout. The outcome in [12], in [14] and in [17] was inactive. Besides, the values for the max response in test [13], in test [16] and in test [19] were -8.63%, -6.48% and -6.54% (inactive), respectively.

The values above are taken from PubChem BioAssay (NCATS).
